Consider 21 compounds from ChEMBL document CHEMBL2218924, “A broad activity screen in support of a chemogenomic map for kinase signalling research and drug discovery” (Biochem J, 2013).

Sequence of Serine/threonine-protein kinase 33 (Homo sapiens) (Q9BYT3 whole entry, looked up): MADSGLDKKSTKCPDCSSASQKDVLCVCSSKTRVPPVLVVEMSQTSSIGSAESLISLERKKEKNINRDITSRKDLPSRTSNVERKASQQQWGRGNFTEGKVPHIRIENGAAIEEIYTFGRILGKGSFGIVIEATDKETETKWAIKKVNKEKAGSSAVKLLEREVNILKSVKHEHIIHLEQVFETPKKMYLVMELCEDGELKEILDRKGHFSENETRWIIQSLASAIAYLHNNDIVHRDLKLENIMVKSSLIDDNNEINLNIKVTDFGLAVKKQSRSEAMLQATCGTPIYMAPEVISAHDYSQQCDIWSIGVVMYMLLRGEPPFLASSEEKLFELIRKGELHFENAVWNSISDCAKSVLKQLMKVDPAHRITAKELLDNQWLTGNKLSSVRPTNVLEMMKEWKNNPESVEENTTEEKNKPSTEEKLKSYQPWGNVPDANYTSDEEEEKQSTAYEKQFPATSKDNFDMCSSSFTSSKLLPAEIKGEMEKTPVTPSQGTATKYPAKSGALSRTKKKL
Sequence of Serine/threonine-protein kinase PLK2 (Homo sapiens) (Q9NYY3 whole entry, looked up): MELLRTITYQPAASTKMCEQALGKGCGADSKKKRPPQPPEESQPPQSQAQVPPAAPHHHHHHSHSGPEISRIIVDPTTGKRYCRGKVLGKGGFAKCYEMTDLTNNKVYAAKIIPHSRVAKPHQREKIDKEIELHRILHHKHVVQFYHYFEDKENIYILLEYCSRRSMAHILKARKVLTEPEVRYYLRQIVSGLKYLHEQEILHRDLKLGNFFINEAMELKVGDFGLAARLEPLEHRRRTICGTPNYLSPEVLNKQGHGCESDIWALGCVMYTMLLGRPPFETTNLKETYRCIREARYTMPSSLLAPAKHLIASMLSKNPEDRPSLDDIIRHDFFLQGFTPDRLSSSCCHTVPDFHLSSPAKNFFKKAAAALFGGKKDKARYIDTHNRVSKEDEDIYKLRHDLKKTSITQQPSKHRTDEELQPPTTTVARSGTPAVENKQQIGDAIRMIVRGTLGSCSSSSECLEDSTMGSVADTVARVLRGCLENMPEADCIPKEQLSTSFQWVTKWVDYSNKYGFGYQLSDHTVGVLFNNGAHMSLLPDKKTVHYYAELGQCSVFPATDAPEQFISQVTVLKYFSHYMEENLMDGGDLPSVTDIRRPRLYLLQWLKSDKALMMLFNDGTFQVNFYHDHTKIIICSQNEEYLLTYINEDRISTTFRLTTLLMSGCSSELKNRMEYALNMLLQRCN

One experiment has as its target Serine/threonine-protein kinase 33 (Homo sapiens) (UniProt Q9BYT3). Conditions: at 10 µM.
`CCN1/C(=C/C(C)=O)Sc2ccc(OC)cc21`: the residual activity (usually the signal under treatment as a percentage of the control signal) turned out to be 58%.

Consider `COc1cc2nccc(Oc3ccc(NC(=O)Nc4cc(C)on4)c(Cl)c3)c2cc1OC`, for which the residual activity stood at 73%. On to `COc1ccc(-c2cnc3c(-c4ccsc4)cnn3c2)cc1`, for which the residual activity is 96%. With `O=C1NC(=O)C(c2cn(CCCn3ccnc3)c3ccccc23)=C1Nc1ccccc1`, the residual activity was 32%. On the same count and under the same terms, as for `Cn1c2ccccc2c2c3c(c4c5ccccc5n(CCC#N)c4c21)CNC3=O`, the figure is 14%; as for `O=C(Nc1nc2ccccc2n1CCN1CCOCC1)c1cccc([N+](=O)[O-])c1`, 88%.

Regarding `O=C1Cc2c([nH]c3ccc(Br)cc23)-c2ccccc2N1`, the residual activity was 81%.

With `O=c1cc(N2CCOCC2)oc2c(-c3ccccc3)cccc12`, the residual activity came to 78%. On the same count and under the same terms, as for `Cc1cc(C)c(/C=C2\C(=O)Nc3ccccc32)[nH]1`, the figure is 47%; as for `O=C1Nc2ccccc2/C1=C\c1c(Cl)[nH]c2ccccc12`, 85%. Still for that read-out and setting: the result for `O=C(c1ccccc1)c1ccc(N2CCOCC2)cc1O` reads 98%. Same read-out and setting: as for `O=C(NC(NC(=S)Nc1ccc(F)c([N+](=O)[O-])c1)C(Cl)(Cl)Cl)C(c1ccccc1)c1ccccc1` (stereo unspecified), the figure is 91%; as for `CC(C)[C@H](CO)Nc1nc(Nc2cc(N)cc(Cl)c2)c2ncn(C(C)C)c2n1`, 62%; as for `Nc1ncnc2c1cnn2-c1ccccc1`, 100%. As for `N#Cc1c(NC(=O)c2cccc3ccccc23)sc2c1CCCC2`, the residual activity came out at 92%.

In the case of `O=C(CCCc1ccc(-c2ccccc2F)cc1)Nc1ccc(O)cc1`, the residual activity was determined as 108%. Same read-out and setting: as for `CN(C)S(=O)(=O)c1ccc2c(c1)/C(=C/c1cc3c([nH]1)CCCC3)C(=O)N2`, the figure is 93%.

A further experiment has as its target Serine/threonine-protein kinase PLK2 (Homo sapiens) (UniProt Q9NYY3). Conditions: at 1 µM.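 Also: residual PLK2 kinase activity expressed as percent of uninhibited control, measured in MOPS buffer at pH 7.0 with EDTA.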
With `O=C1C(Cl)=C(N2C(=O)CCC2=O)C(=O)c2ccccc21`, the residual activity is 100%.

As for `COc1cc2ncnc(Nc3cccc(Cl)c3)c2cc1OC`, the residual activity was 109%. The same measure, in the same setting: as for `COc1cc2nccc(Oc3ccc(NC(=O)Nc4cc(C)on4)c(Cl)c3)c2cc1OC`, the figure is 105%; as for `NC(=O)c1ccc(-c2nc(-c3ccc4c(c3)OCCO4)c(-c3ccccn3)[nH]2)cc1`, 93%; as for `O=C1Cc2c([nH]c3ccc(Br)cc23)-c2ccccc2N1`, 99%. The same measure, in the same setting: the result for `O=C1Nc2ccccc2/C1=C\c1c(Cl)[nH]c2ccccc12` reads 99%; that for `O=C(NC(NC(=S)Nc1ccc(F)c([N+](=O)[O-])c1)C(Cl)(Cl)Cl)C(c1ccccc1)c1ccccc1` (stereo unspecified), 90%; that for `N#C/C(=C1/Nc2ccccc2S1)c1ccnc(NCCc2cccnc2)n1`, 97%. In the case of `O=C(CCCc1ccc(-c2ccccc2F)cc1)Nc1ccc(O)cc1`, the residual activity turned out to be 109%.
